Compound activity (PubChem BioAssay)
This is a sample that favours compounds with a hit; in the whole collection about 1.5% have one here.
RAD52 inh – blocks human RAD52 DNA annealing; P43351; recombinant RAD52 DNA annealing, FRET fluorescence; inhibition, % at 18.7 µM; 360,000 compounds, 0.46% hits; AID 651710;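 active = every replicate showing at least 50% inhibition; inconclusive = mean inhibition at least 50% but not in every replicate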
Target sequence (P43351 whole entry, looked up): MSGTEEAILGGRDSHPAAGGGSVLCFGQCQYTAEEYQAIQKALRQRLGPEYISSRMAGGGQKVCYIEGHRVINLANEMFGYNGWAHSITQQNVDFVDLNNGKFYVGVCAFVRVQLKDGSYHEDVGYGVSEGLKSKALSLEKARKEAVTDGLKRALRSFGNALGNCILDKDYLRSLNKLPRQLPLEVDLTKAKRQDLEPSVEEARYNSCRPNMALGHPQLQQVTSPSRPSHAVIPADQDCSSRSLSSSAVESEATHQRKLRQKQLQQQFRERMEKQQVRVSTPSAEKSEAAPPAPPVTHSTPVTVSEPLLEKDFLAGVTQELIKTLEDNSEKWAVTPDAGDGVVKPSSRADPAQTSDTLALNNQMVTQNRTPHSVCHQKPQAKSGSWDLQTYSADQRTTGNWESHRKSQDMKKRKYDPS
CASP6 VEID inh – inhibitors of human caspase-6 | P55212 | purified caspase-6, Z-VEID-R110 cleavage fluorescence | inhibition, % at 12.5 µM | 350,000 compounds, 0.53% hits;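 active = mean inhibition across replicates at least about 35%, with every replicate also reaching that limit, limit read from the data; inconclusive = only one of the two criteria met; inactive = neither criterion met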
Target sequence (P55212 24-179 limits assumed): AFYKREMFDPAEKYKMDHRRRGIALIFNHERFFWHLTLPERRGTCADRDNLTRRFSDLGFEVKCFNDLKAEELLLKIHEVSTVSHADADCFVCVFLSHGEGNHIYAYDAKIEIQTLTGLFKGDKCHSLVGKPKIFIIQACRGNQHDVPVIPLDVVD
Target sequence (P55212 194-293 limits assumed): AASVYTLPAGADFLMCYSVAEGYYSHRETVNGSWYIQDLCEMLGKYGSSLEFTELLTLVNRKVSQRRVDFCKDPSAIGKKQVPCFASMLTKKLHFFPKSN
AF4-AF9 inh – MLL-AF4/AF9 protein interaction inhibition. P42568. AID 651704. 350,000 compounds, 0.47% hits. inhibition, % at 10 µM. AlphaScreen, biotin-AF4 peptide binding to FLAG-AF9;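 active = every replicate reaching a set inhibition limit, whatever the replicate mean, cut at about 25% in these data; inconclusive = mean inhibition reaches that limit but some replicates miss it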
miR-122 sensor – miR-122 inhibition in Huh7 cells; Huh7 miR-122 Renilla luciferase sensor, 48 h; neutral wells = 0, positive control = 100; activation (reporter increase), % at 12.5 µM; 340,000 compounds, 0.3% hits; AID 602342;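 active = mean replicate activation score at least 90 and every replicate individually at or above 90; inconclusive = only one of the two criteria met; inactive = neither criterion met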;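 also: higher luciferase means less miR-122 activity so hits act as miR-122 inhibitors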
NSD2 inh – blocks human histone methyltransferase NSD2. O96028. NSD2 peptide methylation, AlphaScreen, 120 min. inhibition, % at 12.5 µM. 310,000 compounds, 0.54% hits. AID 743445; in the data active = inhibition above about 50%
RAD52 DNA ctr – counter-screen for RAD52 inhibitors: DNA binding compounds. AID 652128. 1,000 compounds, 8% hits. Salmon sperm DNA/acridine orange FP displacement. shares compounds with RAD52 inh. AC50, µM;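 active = fitted half-maximal concentration for signal loss at or below twice the highest dose tested, in every separate run, actives reach about 64 µM in these data; inconclusive = runs disagree, or flat partial signal loss, or poor fit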
Hits are given with their value; i = inactive; ? = inconclusive; nt = no result given; ! = repeats disagree.

SMILES	RAD52 inh	CASP6 VEID inh	AF4-AF9 inh	miR-122 sensor	NSD2 inh	RAD52 DNA ctr
COC(=O)C[C@H]1CC[C@H]2[C@@H](COc3ccc(NC(=O)Cc4cccs4)cc3C(=O)N2C)O1	i	i	i	nt	nt	nt
COCCNc1nc(NCc2cccc(OC)c2)c2sc(-c3ccccc3)cc2n1	80	i	i	i	i	i
S=C(c1ccc(-c2cccc(Cl)c2)o1)N1CCCCC1	i	i	i	nt	i	nt
COc1cccc(-c2nc(N3CCN(C)CC3)c3ccccc3n2)c1O	87.1	i	i	i	i	?
CN1C(=O)c2cc(NC(=O)c3ccc(F)c(F)c3)ccc2OC[C@@H]2O[C@H](CC(=O)N3CCOCC3)CC[C@H]21	i	i	i	i	nt	nt
COc1cc2nc(Nc3cccc(F)c3)nc(N)c2cc1OC	61	i	i	i	i	i
C[C@@H]1CCCCO[C@H](CN(C)C(=O)C2CCCCC2)[C@H](C)CN([C@@H](C)CO)C(=O)c2cc(NS(=O)(=O)c3ccc(Cl)cc3)ccc2O1	i	i	i	i	nt	nt
CCN(CC)CCCN(C(=O)c1ccc(Br)cc1)c1nc(-c2ccc(OC)cc2)cs1	57	i	31	i	i	i
C[C@H]1CN([C@@H](C)CO)C(=O)c2cccc(NC(=O)C3CCOCC3)c2O[C@@H]1CN(C)S(C)(=O)=O	i	i	i	i	nt	nt
CC(C)=N/N=C(/c1ccc([N+](=O)[O-])cc1)C12CN3CN(CN(C3)C1)C2	95	i	i	nt	i	i
Cc1ccc(/C=C(\CCC(=O)O)c2nc3ccccc3s2)cc1[N+](=O)[O-]	i	i	i	i	i	nt
CN(C)CCCNc1nc2cc(-c3ccsc3)sc2c(=O)n1C	52	i	i	i	i	i
CCN1CCN(c2cc(C)c3cc(NC(=S)NCc4cccs4)ccc3n2)CC1	50	i	30	i	nt	i
COc1ccc(NC(=O)O[C@@H](C)[C@@H]2CN3CCc4c([nH]c5ccc(-c6ccc(OC)cc6)cc45)[C@@H]3C[C@@H]2N(C)C(=O)Nc2ccc(OC)cc2)cc1	53.0	i	i	i	nt	i
Nc1c(C(=O)CCC(=O)O)oc2ccc(Cl)cc12	i	i	i	i	nt	nt
C[C@@H]1CN([C@@H](C)CO)C(=O)Cc2cc(NC(=O)CCCCCC(=O)Nc3ccccc3N)ccc2O[C@H]1CN(C)C(=O)Nc1ccc(F)cc1	i	i	i	i	nt	nt
CN(C)CCNC(=O)c1cccc(-c2cnc3c(NC=O)cc(-c4ccc(F)cc4)cn23)c1	92	i	i	i	i	i
COc1ccc(N2CCN(c3nc4c(c(=O)n(C)c(=O)n4C)n3Cc3ccccc3)CC2)cc1	nt	nt	nt	i	nt	nt
COc1ccc2c3c(n(C)c2c1)[C@@H](CO)N(C(=O)c1ccccn1)CC31CCN(C(=O)Cc2ccccc2)CC1	i	i	i	nt	nt	nt
CC(=O)Nc1cc(-c2cccc(C(=O)NCCN(C)C)c2)cn2c(-c3cccc(C(F)(F)F)c3)cnc12	86	i	26	i	i	i
O=C(Cn1cnc([N+](=O)[O-])n1)c1ccccc1	i	i	i	i	i	nt
COc1cccc(-c2cc3nc(NCCCN(C)C)n(C)c(=O)c3s2)c1	79	i	i	i	i	?
Cc1ccccc1C1c2[nH]c3ccccc3c2CCN1Cc1cccn1-c1ncccn1 (configuration not stated)	i	i	i	i	i	nt
C[C@@H]1CN([C@@H](C)CO)C(=O)Cc2cc(NC(=O)Cn3cnnn3)ccc2O[C@H]1CN(C)Cc1ccc(Cl)c(Cl)c1	i	i	i	i	nt	nt
Cc1nc2cc(-c3ccc(Cl)cc3)nn2c(NCCN(C)C)c1C	76.8	i	i	nt	i	i
SMILES	RAD52 inh	CASP6 VEID inh	AF4-AF9 inh	miR-122 sensor	NSD2 inh	RAD52 DNA ctr
CNC12CCc3cc(OC)c(OC)c(c31)-c1cc3c(cc1C2)OCO3 (configuration not stated)	54	i	nt	nt	nt	i
CN[C@H]1C[C@H]2c3[nH]c4ccc(-c5cccc(C)c5)cc4c3CCN2C[C@H]1[C@H](C)O	58	i	40	i	nt	i
CCOC(=O)c1cnc2ccc(OC)cc2c1Nc1ccc(N2CCN(C)CC2)cc1	88	i	41	i	i	i
CN1CCC(NC(=O)c2cccc(Oc3ccccc3)c2)CC1	i	i	i	i	i	nt
CCOC(=O)CCc1c(C)nc(SCc2ccc(C(=O)O)cc2)c(C#N)c1C	96.5	i	i	nt	i	i
CC(C)NC(=O)N1CC(c2ccccc2)C(c2ccc(Cl)cc2)=N1 (configuration not stated)	97.5	i	i	i	i	i
C[C@H](CO)N1C[C@H](C)[C@H](CN(C)Cc2cccnc2)Oc2cc(C#CC3CC3)ccc2S1(=O)=O	i	i	i	i	nt	nt
Cc1ccc(-n2c(SCC(=O)NC3CCS(=O)(=O)C3)nc3ccccc3c2=O)cc1 (configuration not stated)	i	i	i	nt	i	nt
C[C@@H]1CN([C@H](C)CO)S(=O)(=O)c2ccc(C3=CCCC3)cc2O[C@@H]1CN(C)C(=O)C1CC1	nt	nt	nt	i	nt	nt
COc1ccc(S(=O)(=O)Nc2ccccc2C(F)(F)F)cc1	nt	nt	nt	i	nt	nt
CC(C)NC(=O)Nc1ccc2c(c1)CC(=O)N([C@H](C)CO)C[C@H](C)[C@H](CN(C)Cc1ccc(Cl)c(Cl)c1)O2	i	i	i	i	nt	nt
CN(C)CCCNc1c2c(nc3ccccc13)CCC2	78.2	i	i	i	i	i
OCCCNc1c2ccccc2nc2ccccc12	94.8	i	i	i	i	52.8µM
CN/C(=C\[N+](=O)[O-])NCCSCc1ccc(CN(C)C)o1	61	i	i	i	nt	i
CC(C)(O)C#Cc1cccc(-c2nc(C(=O)O)cc3c2[C@@H](CCO)N(S(=O)C(C)(C)C)C3)c1 (some centres not stated)	i	i	i	nt	nt	nt
CC(C)c1ccc(CNc2nc(NCC3CC3)nc3ccsc23)cc1	71	i	i	nt	i	i
CCN(CC)CCCNC(=O)c1ccc2c3n(nc2c1)-c1ccc(Cl)cc1CO3	64.8	i	i	i	nt	i
Cc1ccc(C)n1-c1nnc(N2CCC(C(=O)NCCCN3CCN(C)CC3)CC2)s1	70	i	i	i	nt	i
COc1ccc(C2CC(=O)Oc3c(C(CCN4CCN(c5ccccc5)CC4)c4ccc(N(C)C)cc4)c(OC)cc(OC)c32)cc1 (configuration not stated)	i	i	i	i	nt	nt
Clc1ccc2[nH]c3c(c2c1)CNCC3	65	i	i	i	i	i
C[C@@H]1CN([C@H](C)CO)C(=O)Cc2cc(N(C)C)ccc2O[C@H]1CN(C)Cc1ccc(C(=O)Nc2ccccc2N)cc1	i	i	i	i	nt	nt
CCCN1C[C@H](C)[C@H](OC)CN(C)C(=O)c2cc(NC(=O)Nc3c(C)noc3C)ccc2OC[C@H]1C	i	i	i	nt	nt	nt
COc1cc(C(=O)NC2CCN(C)CC2)ccc1Nc1ncc2c(n1)N(CCc1ccccc1)CCC(=O)N2C	81	i	i	i	nt	i
CCc1ccc2nc(N=C(N)N)nc(C)c2c1	50.8	i	i	nt	i	i
CCOC(=O)SC1=N/C(=C\c2ccc(N(C)C)cc2)C(=O)S1	i	i	i	i	i	nt
SMILES	RAD52 inh	CASP6 VEID inh	AF4-AF9 inh	miR-122 sensor	NSD2 inh	RAD52 DNA ctr
CN(C)CCNC(=O)c1cccc(-c2cnc3c(NC=O)cc(/C=C/c4ccccc4)cn23)c1	80	i	34	i	i	i
OC(CN1CCCC1)Cn1ccc2ccccc21 (configuration not stated)	62	i	i	nt	i	i
COc1ncccc1-c1cc2nc(NCCCN(C)C)n(C)c(=O)c2s1	75	i	i	i	i	63µM
CCOC(=O)c1c(C)n(CC(O)CN(C)C)c2cc(Br)c(OC)cc12 (configuration not stated)	85	i	i	nt	i	i
Cc1cc(C(=O)OC(C)C(=O)NC2CCCCC2C)c2ccccc2n1 (configuration not stated)	51	i	i	i	nt	i
CN1CCN(C2CCN(c3ccc(Nc4nnc(Cl)c(Nc5ccccc5S(C)(=O)=O)n4)c(OC(CF)CF)c3)CC2)CC1	51	i	nt	i	nt	i
C[C@H](CO)N1C[C@H](C)[C@H](CN(C)C(=O)NC2CCCCC2)Oc2c(NC(=O)c3ccncc3)cccc2C1=O	i	i	i	i	nt	nt
